Test results: PubChem BioAssay (Tox21)
Several values for one entry are separate records, joined by “and”; a condition that tells them apart may be missing. Equal values may be shown once. Inconclusive results are not listed. Where a call stands in place of a potency, no number is given. The source holds several records for some structures; these can differ, active in one and inactive in another. Activity calls are given as the source filed them. Unless noted, calls follow the shape of the full dose curve.

What was measured:
[1] = Nuclear factor erythroid 2-related factor 2/antioxidant responsive element (Nrf2/ARE) small molecule agonists: qHTS cell viability counter screen in human keratinocytes (AID 1919968; active = well fitted curve in the direction sought with a large enough effect in the repeat runs; an effect the other way counts as inactive or inconclusive; also: nearly all actives have a fitted effect of over 55% in size; also: potency is read from the fitted curve at half-maximal effect)
Method in brief: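 Cells of the KeratinoSens line were plated at 1,500 per well and left for 5 h before compound transfer from DMSO stocks. After a 23 h incubation (37 C, 5% CO2), CellTiter-Fluor was added. Signal was taken as fluorescence intensity 1 h later.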

[2] = Nuclear factor erythroid 2-related factor 2/antioxidant responsive element (Nrf2/ARE) small molecule agonists: luciferase reporter gene qHTS assay in human keratinocytes (AID 1919969); also: nearly all actives have a fitted effect of over 35% in size; also: potency is read from the fitted curve at half-maximal effect
[3] = target: Gonadotropin-releasing hormone receptor (Homo sapiens) (UniProt P30968); assay: Human gonadotropin-releasing hormone receptor (GnRHR) small molecule agonists, calcium flux assay in GnRHR-HEK293 cells (AID 1920063); also: nearly all actives have a fitted effect of over 35% in size
Method in brief: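 Compounds dissolved in DMSO are pin-transferred onto dye-loaded GnRHR-HEK293 cells, which were seeded 18 h before at 37 C/5% CO2. Calcium signal is read as fluorescence intensity at 1 s intervals for 3 min.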

[4] = target: KiSS-1 receptor (Homo sapiens) (UniProt Q969F8); assay: Human kisspeptin (KISS1R) small molecule agonists, calcium flux assay in KISS1R-HEK293 cells (AID 1920064; active = well fitted curve in the direction sought with a large enough effect in the repeat runs; an effect the other way counts as inactive or inconclusive)
Method in brief: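 Cell line: HEK293, stable human KISS1R. Dye loading 1 h at 37 C after 18 h culture. Read: kinetic fluorescence, 480/540 nm, 3 min at 1 s intervals.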

[5] = G protein-coupled receptor (GPCR) small molecule agonists, calcium flux assay: HEK293 wild type cell line counter screen (AID 1920065)
Method in brief: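 Tox21 10K compounds, 15 concentrations each in triplicate, pin-transferred in DMSO onto dye-loaded cells; kinetic read at 480/540 nm for 3 min, 1 s intervals.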

[6] = p53 small molecule agonists, cell-based qHTS assay with human liver microsomes (AID 1963577); also: potency is read from the fitted curve at half-maximal effect
Method in brief: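 p53RE-bla reporter cells were pre-incubated 5 h at 37 C, then treated with compounds plus human liver microsomes (0.5 mg/mL final) and NADPH (0.5 mg/mL final) for 16 h at 37 C. Beta-lactamase activity was read by LiveBLAzer fluorescence after 2 h at room temperature.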

[7] = p53 small molecule agonists, cell-based qHTS assay with human liver microsomes: qHTS cell viability counter screen (AID 1963579); also: nearly all actives have a fitted effect of over 45% in size
Method in brief: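 p53RE-bla cells (4,000/well) were pre-incubated 5 h at 37 C, then given compounds in DMSO plus human liver microsomes (0.5 mg/mL final) and NADPH (0.5 mg/mL final) for 16 h at 37 C. Viability was read by CellTiter-Glo luminescence.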

[8] = p53 small molecule agonists, cell-based qHTS assay with rat liver microsomes: qHTS cell viability counter screen (AID 1963580); also: nearly all actives have a fitted effect of over 45% in size
Method in brief: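 Rat liver microsome (0.5 mg/mL final) and NADPH (0.5 mg/mL final) co-incubation with compounds for 16 h at 37 C on HCT-116 p53RE-bla cells; cytotoxicity taken from intracellular ATP luminescence.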

[9] = p53 small molecule agonists, cell-based qHTS assay: qHTS cell viability counter screen (AID 1963581); also: nearly all actives have a fitted effect of over 45% in size
Method in brief: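 ATP content measured by luminescence in HCT-116 p53RE-bla cells treated 16 h at 37 C, same wells as the reporter screen.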

[10] = p53 small molecule agonists, cell-based qHTS assay (AID 1963582; active = well fitted activation curve with a large enough effect in the signal ratio in the repeat runs, not every such curve was filed as active; the % refers to the signal ratio)
Method in brief: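 16 h compound exposure (37 C) of p53 response element–bla cells, preceded by 5 h recovery at 37 C/5% CO2; read-out via LiveBLAzer B/G FRET substrate, 2 h RT, fluorescence intensity.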

[11] = target: 5-hydroxytryptamine receptor 2A (Homo sapiens) (UniProt P28223); assay: 5-hydroxytryptamine receptor 2A (HTR2A) small molecule antagonists, cell-based qHTS assay (AID 1963586); also: nearly all actives have a fitted effect of over 45% in size; also: potency is read from the fitted curve at half-maximal effect
Method in brief: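 CHO cells stably expressing human HTR2A were plated for 18 h at 37 C, then loaded with calcium dye for 1 h. Compounds were preincubated 5 min at room temperature before DOI (4 nM solution) was added. Kinetic fluorescence was read for 3 min.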

[12] = target: 5-hydroxytryptamine receptor 2A (Homo sapiens) (UniProt P28223); assay: 5-hydroxytryptamine receptor 2A (HTR2A) small molecule agonists, cell-based qHTS assay (AID 1963587); also: nearly all actives have a fitted effect of over 30% in size
Method in brief: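 Kinetic calcium-flux fluorescence (2 min, 1 sec intervals) after compound addition in agonist mode. HTR2A-CHO cells were cultured 18 h, then dye-loaded 1 h at 37 C.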

[13] = target: Muscarinic acetylcholine receptor M1 (Homo sapiens) (UniProt P11229); assay: Cholinergic receptor muscarinic 1 (CHRM1) small molecule antagonists, cell-based qHTS assay (AID 1963588); also: nearly all actives have a fitted effect of over 40% in size
Method in brief: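 Compounds were tested at 15 concentrations in three independent runs. Dye-loaded CHRM1-CHO cells were exposed 5 min at room temperature before stimulation by acetylcholine added at 50nM. Intracellular calcium was read kinetically on FDSS for 3 min.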

[14] = target: Muscarinic acetylcholine receptor M1 (Homo sapiens) (UniProt P11229); assay: Cholinergic receptor muscarinic 1 (CHRM1) small molecule agonists, cell-based qHTS assay (AID 1963589); also: nearly all actives have a fitted effect of over 35% in size
Method in brief: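 Homogeneous fluorescence calcium flux, agonist mode. Human M1-expressing CHO cells; compound dosed at 15 concentrations, three independent runs; signal sampled every 1 sec.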

[15] = cAMP Responsive Elements (CRE) small molecule agonists, cell-based qHTS assay (AID 1963590)
Method in brief: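 HEK 293T cells stably bearing CRE-bla were plated at 2,000 cells per well and rested 18 h. Compounds, positive controls or DMSO were added for 3 h at 37 C. LiveBLAzer B/G substrate was then loaded for 2 h at room temperature.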

[16] = cAMP Responsive Elements (CRE) small molecule antagonists, cell-based qHTS assay (AID 1963591; active = well fitted inhibition curve with a large enough effect in the signal ratio in the repeat runs, not every such curve was filed as active; the % refers to the signal ratio)
Method in brief: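 First, CRE-bla HEK293T cells settled 18 h at 37 C. Next, compound and 0.25 uM final NKH477 were applied for 3 h. Last, LiveBLAzer B/G substrate was loaded for 2 h at room temperature.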

[17] = target: Beta-2 adrenergic receptor (Homo sapiens) (UniProt P07550); assay: Adrenergic beta2 receptor (ADRB2) small molecule antagonists, cell-based qHTS assay (AID 1963592); also: series mostly up to about 92 µM; nearly all actives have a fitted effect of over 50% in size
Method in brief: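 Assay format: CHO-ADRB2 cells, 18-20hr seeding at 37C/5% CO2, then compound plus 1nM isoproterenol agonist mix for 0.5hr RT. Homogeneous time-resolved fluorescence cAMP detection after 1hr, expressed as 665/615 nm ratio.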

[18] = target: D(2) dopamine receptor (Homo sapiens) (UniProt P14416); assay: Dopamine D2 receptor (DRD2) small molecule agonists, cell-based qHTS assay (AID 1963594); also: nearly all actives have a fitted effect of over 35% in size
Method in brief: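 cAMP accumulation in DRD2-HEK293 cells measured by HTRF after 1 h detection; compounds added 10 min before NKH477 (200nM […]) forskolin-analogue stimulation, 30 min at room temperature, with Ro20-1724 present at 0.1 mM final.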

[19] = target: D(2) dopamine receptor (Homo sapiens) (UniProt P14416); assay: Dopamine D2 receptor (DRD2) small molecule antagonists, cell-based qHTS assay (AID 1963595; active = well fitted inhibition curve with a large enough effect in the signal ratio in the repeat runs, with a control signal flat; the % refers to the signal ratio)
Method in brief: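 Antagonist mode in DRD2-HEK293 cells: after compound addition with 0.1 mM Ro20-1724, cells received quinpirole (12 nM) and NKH477 (200 nM) for 30 min at room temperature; HTRF cAMP read after 1 h detection.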

[20] = target: Beta-2 adrenergic receptor (Homo sapiens) (UniProt P07550); assay: Adrenergic beta2 receptor (ADRB2) small molecule agonists, cell-based qHTS assay (AID 1963593);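 also: CHO cells stably overexpressing human ADRB2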
Method in brief: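 CHO cells stably over-expressing ADRB2 were plated overnight at 37C, then dosed with compounds plus a stimulation mix containing 100uM IBMX and 25uM Ro-20-1724 for 0.5hr at room temperature. cAMP was measured by HTRF competition, 1hr.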

Sequence of Gonadotropin-releasing hormone receptor (Homo sapiens) (P30968 whole entry, looked up): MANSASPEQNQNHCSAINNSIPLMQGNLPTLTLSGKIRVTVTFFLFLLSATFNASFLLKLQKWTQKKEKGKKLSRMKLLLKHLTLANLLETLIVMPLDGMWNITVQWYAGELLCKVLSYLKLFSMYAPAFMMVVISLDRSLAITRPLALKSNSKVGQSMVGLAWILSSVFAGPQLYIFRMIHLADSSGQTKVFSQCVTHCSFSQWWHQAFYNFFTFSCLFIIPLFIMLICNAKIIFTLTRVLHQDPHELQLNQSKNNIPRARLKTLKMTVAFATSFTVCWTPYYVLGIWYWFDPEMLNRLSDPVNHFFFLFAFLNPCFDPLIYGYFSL
Sequence of Muscarinic acetylcholine receptor M1 (Homo sapiens) (P11229 whole entry, looked up): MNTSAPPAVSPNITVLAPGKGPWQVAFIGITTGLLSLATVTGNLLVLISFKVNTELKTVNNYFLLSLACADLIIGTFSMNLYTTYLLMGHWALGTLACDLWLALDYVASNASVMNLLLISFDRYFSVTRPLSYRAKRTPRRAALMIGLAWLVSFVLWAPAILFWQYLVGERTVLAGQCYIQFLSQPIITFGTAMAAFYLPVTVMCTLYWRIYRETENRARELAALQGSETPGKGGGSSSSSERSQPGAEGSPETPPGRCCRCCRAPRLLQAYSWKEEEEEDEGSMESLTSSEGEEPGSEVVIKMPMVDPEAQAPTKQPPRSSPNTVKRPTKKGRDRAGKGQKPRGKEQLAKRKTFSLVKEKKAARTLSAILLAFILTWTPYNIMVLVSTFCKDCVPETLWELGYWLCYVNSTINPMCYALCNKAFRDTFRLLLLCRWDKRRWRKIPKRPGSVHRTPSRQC
Sequence of KiSS-1 receptor (Homo sapiens) (Q969F8 whole entry, looked up): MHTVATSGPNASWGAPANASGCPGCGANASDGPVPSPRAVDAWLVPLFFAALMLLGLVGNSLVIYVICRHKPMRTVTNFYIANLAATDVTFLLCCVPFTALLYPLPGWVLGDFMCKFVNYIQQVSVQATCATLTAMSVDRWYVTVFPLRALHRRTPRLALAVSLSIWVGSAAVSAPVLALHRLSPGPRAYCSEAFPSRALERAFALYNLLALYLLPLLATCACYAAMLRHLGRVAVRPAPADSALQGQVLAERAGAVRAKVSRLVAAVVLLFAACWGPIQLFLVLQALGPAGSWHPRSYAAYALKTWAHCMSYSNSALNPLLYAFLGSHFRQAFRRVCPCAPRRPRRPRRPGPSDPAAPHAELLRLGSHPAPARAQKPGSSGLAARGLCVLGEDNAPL
Sequence of Beta-2 adrenergic receptor (Homo sapiens) (P07550 whole entry, looked up): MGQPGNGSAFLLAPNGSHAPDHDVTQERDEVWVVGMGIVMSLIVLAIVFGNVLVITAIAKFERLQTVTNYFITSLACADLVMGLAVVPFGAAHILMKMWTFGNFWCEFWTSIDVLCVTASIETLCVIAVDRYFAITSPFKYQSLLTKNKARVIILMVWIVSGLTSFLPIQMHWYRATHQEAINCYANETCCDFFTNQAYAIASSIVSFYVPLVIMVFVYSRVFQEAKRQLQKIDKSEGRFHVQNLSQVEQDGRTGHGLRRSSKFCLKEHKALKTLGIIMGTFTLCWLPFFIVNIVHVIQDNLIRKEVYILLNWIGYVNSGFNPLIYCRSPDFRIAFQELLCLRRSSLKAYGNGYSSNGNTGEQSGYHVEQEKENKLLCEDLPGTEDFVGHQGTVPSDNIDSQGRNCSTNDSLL
Sequence of 5-hydroxytryptamine receptor 2A (Homo sapiens) (P28223 whole entry, looked up): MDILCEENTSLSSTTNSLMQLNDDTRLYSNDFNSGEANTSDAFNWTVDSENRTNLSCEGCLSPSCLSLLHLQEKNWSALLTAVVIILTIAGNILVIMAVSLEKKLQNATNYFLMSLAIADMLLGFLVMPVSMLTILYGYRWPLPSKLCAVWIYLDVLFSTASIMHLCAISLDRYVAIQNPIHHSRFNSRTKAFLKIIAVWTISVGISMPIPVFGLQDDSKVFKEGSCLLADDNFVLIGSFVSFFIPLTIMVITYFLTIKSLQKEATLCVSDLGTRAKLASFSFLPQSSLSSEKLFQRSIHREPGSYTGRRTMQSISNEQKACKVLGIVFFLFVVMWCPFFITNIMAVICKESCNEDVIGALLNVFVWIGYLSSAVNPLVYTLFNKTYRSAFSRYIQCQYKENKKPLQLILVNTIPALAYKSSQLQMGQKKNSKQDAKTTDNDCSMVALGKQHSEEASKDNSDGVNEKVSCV
Sequence of D(2) dopamine receptor (Homo sapiens) (P14416 whole entry, looked up): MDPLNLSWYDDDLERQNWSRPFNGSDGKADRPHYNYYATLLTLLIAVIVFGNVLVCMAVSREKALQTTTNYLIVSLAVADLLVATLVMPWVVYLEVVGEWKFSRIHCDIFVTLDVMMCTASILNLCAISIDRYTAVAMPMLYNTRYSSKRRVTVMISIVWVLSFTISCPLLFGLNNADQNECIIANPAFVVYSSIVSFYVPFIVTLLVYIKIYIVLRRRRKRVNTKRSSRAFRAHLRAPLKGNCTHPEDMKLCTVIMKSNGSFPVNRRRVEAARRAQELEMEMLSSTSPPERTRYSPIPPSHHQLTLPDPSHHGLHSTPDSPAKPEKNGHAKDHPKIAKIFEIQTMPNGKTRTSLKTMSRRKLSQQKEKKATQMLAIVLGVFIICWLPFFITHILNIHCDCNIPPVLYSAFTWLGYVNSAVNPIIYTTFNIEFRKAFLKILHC

| SMILES | Potency [1] | Potency [2] | Potency [3] | Potency [4] | Potency [5] | Potency [6] | Potency [7] | Potency [8] | Potency [9] | Potency [10] | Potency [11] | Potency [12] | Potency [13] | Potency [14] | Potency [15] | Potency [16] | Potency [17] | Potency [18] | Potency [19] | Potency [20] |
| --- | --- | --- | --- | --- | --- | --- | --- | --- | --- | --- | --- | --- | --- | --- | --- | --- | --- | --- | --- | --- |
| CNC(=O)O/N=C/C(C)(C)S(C)=O (centres undefined) | inactive | inactive | inactive | inactive | inactive | inactive | inactive | inactive | inactive | inactive | inactive | inactive | inactive | inactive | inactive | inactive | inactive | inactive | inactive |  |
| CCOP(=S)(OCC)OP(=S)(OCC)OCC | inactive | inactive | inactive | inactive | inactive | 18.2 µM (active) | inactive | inactive | inactive | inactive | inactive | inactive | inactive | inactive | inactive | inactive | inactive | inactive | inactive | inactive |
| Oc1ccc(C(c2ccc(O)cc2)(C(F)(F)F)C(F)(F)F)cc1 | 38.4 µM (active) and 54.5 µM (active) | inactive | inactive | inactive | inactive | inactive |  |  |  |  | 37.5 µM (active) |  | inactive | inactive |  |  |  | inactive | inactive |  |
| CNC(=O)Oc1cccc2c1OC(C)(C)O2 | inactive | inactive | inactive | inactive | inactive | inactive | inactive | inactive | inactive | inactive |  | inactive | inactive | inactive | inactive | inactive |  | inactive | inactive | inactive |
| N#CC(Cl)Cl | inactive | 59.5 µM (active) | inactive | inactive | inactive | inactive |  | inactive | inactive | inactive | inactive | inactive | inactive | inactive | inactive | inactive | inactive | inactive | inactive |  |
| Cc1cccc(N=Nc2ccc(N(C)C)cc2)c1 | inactive | 247 nM (active) and 1.72 µM (active) | inactive | inactive | inactive | inactive | inactive | inactive | inactive | inactive | inactive | inactive |  | inactive | inactive | inactive | inactive | inactive | inactive | inactive |
| CCOP(=S)(OCC)O/N=C(\C#N)c1ccccc1 | inactive | inactive | inactive | inactive | inactive | 2.57 µM (active) | inactive | inactive | inactive | inactive | inactive | inactive | inactive | inactive | inactive | inactive | inactive | inactive | inactive |  |
| C1CS1 | inactive | inactive | inactive | inactive | inactive | inactive | inactive | inactive | inactive | inactive | inactive | inactive | inactive | inactive |  | inactive | inactive | inactive | inactive |  |
| C=C(C#N)CCC#N | inactive | inactive | inactive | inactive | inactive | inactive | inactive | inactive | inactive | inactive | inactive | inactive | inactive | inactive | inactive |  | inactive | inactive | inactive |  |
| OCC(Cl)CCl (centres undefined) | inactive | inactive | inactive | inactive | inactive | inactive | inactive | inactive | inactive | inactive | inactive | inactive | inactive | inactive | inactive | inactive | inactive |  | inactive | inactive |
| CCOC(=O)CC(SP(=S)(OC)OC)C(=O)OCC (centres undefined) | inactive | 24.3 µM (active) | inactive | inactive | inactive | inactive | inactive | inactive |  | inactive | inactive | inactive | inactive | inactive | inactive |  | inactive | inactive | inactive | inactive |
| Nc1ccc(Cl)cc1 | inactive | inactive | inactive | inactive | inactive | inactive |  |  | inactive | inactive | inactive | inactive | inactive | inactive |  | inactive | inactive | inactive | inactive | inactive |
| COP(=S)(OC)Oc1ccc(SC)c(C)c1 | inactive | inactive and 24.3 µM (active) | inactive | inactive | inactive | inactive | inactive | inactive |  | inactive | inactive | inactive | inactive | inactive | inactive | inactive | inactive | inactive | inactive | inactive |
| Nc1cnn(-c2ccccc2)c(=O)c1Cl | inactive | inactive | inactive | inactive | inactive | inactive | inactive | inactive | inactive | inactive | inactive | inactive | inactive | inactive |  | inactive |  | inactive |  | inactive |
| [CH3][Sn]([Cl])([Cl])[Cl] | inactive | inactive | inactive | inactive | inactive | inactive | inactive | inactive |  | inactive | inactive | inactive | inactive | inactive | inactive | inactive | inactive | inactive | inactive | inactive |
